Screening data as filed in PubChem.
PLK1 PBD inh – qHTS for Inhibitors of PLK1-PDB (polo-like kinase 1 - polo-box domain): Primary Screen; Serine/threonine-protein kinase PLK1 (Homo sapiens), P53350; 360,000 tested, 2.8% active; Potency, µM, most hits filed as inhibitors; Plk1 PBD binding of FITC phosphopeptide, fluorescence polarization; AID 720504, 2013; also: series mostly up to about 57 µM; nearly all actives have a fitted effect of over 65% in size
HP1b binding inh – HTS for Inhibitors of HP1-beta Chromodomain Interactions with Methylated Histone Tails; Potency, µM (titrated, usually from 114 µM), actives largely listed as inhibitors; AlphaScreen HP1-beta / biotin-H3K9me3 peptide binding; 390,000 tested, 0.56% active; also: nearly all actives have a fitted effect of over 70% in size
Target sequence (P83916 whole entry, looked up): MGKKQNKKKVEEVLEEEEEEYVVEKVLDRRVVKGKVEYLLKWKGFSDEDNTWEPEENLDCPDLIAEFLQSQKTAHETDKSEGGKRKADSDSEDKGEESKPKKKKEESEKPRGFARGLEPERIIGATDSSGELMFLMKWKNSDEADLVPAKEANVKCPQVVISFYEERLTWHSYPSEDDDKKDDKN
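AlphaScreen: HP1-beta (50 nM) preformed 30 min with biotin-H3(1-18)K9me3 peptide (50 nM) in PBS pH 7.4, 0.01% Tween-20. Compound added for 30 min at RT, then streptavidin donor/nickel chelate acceptor beads (10 ug/mL) for 30 min.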
Sfp PPTase inh – qHTS Assay for Inhibitors of Bacillus subtilis Sfp phosphopantetheinyl transferase (PPTase). Biochemical Sfp PPTase activity, qHTS. Potency, µM, hits mostly inhibitors. 4'-phosphopantetheinyl transferase ffp (Bacillus subtilis), Q9F4F7. AID 1490, 2009. 310,000 tested, 3.5% active;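 also: the enzyme is Sfp with the accession as filed and its product quenches rhodamine fluorescence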
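After 15 min at room temperature with compound, 15 nM Sfp received 5 uM rhodamine-CoA plus 12.5 uM BHQ-2-ybbR (50 mM Hepes pH 7.6, 10 mM MgCl2). Rate came from the fluorescence difference over 30 min, ex 525/em 598 nm.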
G9a inh – qHTS Assay for Inhibitors of Histone Lysine Methyltransferase G9a; G9a H3K9 monomethylation, AlphaScreen, 2 h; Potency, µM (top dose mostly 102 µM), most hits filed as inhibitors; 350,000 tested, 8.8% active; AID 504332, 2011; also: nearly all actives have a fitted effect of over 75% in size
Target sequence (Q96KQ7 913-1193 limits assumed): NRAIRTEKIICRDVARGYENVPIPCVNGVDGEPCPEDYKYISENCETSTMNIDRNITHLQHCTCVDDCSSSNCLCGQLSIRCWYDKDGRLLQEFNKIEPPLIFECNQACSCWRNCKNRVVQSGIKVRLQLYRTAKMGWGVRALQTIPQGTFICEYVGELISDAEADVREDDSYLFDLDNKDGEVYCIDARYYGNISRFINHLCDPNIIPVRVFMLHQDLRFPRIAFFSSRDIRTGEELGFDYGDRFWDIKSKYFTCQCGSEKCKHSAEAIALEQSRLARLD
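Step 1: enzyme (final 20 nM) with compound, 15 min RT. Step 2: substrate peptide 500 nM and SAM 20 uM, 2 h RT. Step 3: anti-H3K9me1 antibody and AlphaScreen beads, 10 min, then plate read.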
BAZ2B inh – qHTS Assay for Inhibitors of BAZ2B | AlphaScreen BAZ2B-H3K14Ac peptide displacement | 360,000 tested, 4.4% active | Potency, µM (highest dose often 114 µM), usual class: inhibitors | AID 504333, 2011 | Bromodomain adjacent to zinc finger domain protein 2B (Homo sapiens), Q9UIF8; also: nearly all actives have a fitted effect of over 60% in size
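Complex of BAZ2B and biotin-H3K14Ac (50 nM apiece) forms over 30 min at RT, then faces library compounds up to 110 uM for another 30 min; AlphaScreen beads added, 20 min dark incubation, luminescence read.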
JMJD2A Tudor inh – qHTS Assay for Inhibitors of JMJD2A-Tudor Domain; Lysine-specific demethylase 4A (Homo sapiens), O75164; AlphaScreen JMJD2A-Tudor / H3K4me3 peptide binding; Potency, µM (series often up to 114 µM), hits mostly inhibitors; 390,000 tested, 4.4% active; AID 504339, 2011; also: nearly all actives have a fitted effect of over 50% in size
Of the large screens only hits and unclear results are named; the others gave an inactive call. In the library only some 12% were active in any assay of this set; here they are far more common. Calls follow the shape of the dose curve; as a rule, active = well fitted curve in the direction sought with a large enough effect; inconclusive = small, poorly fitted or top-dose-only effect, or another doubt; inactive = no such curve, though single readings can be large; an effect the other way counts as inactive or inconclusive.

Cc1ccc(C)c(S(=O)(=O)N2CCCOC2CNC(=O)C(=O)NC2CCCC2)c1 (centres undefined)	G9a inh inconclusive
Cc1ccc(NN2C(=O)C=C(c3ccccc3)C2=O)cc1	PLK1 PBD inh 8.4µM, Sfp PPTase inh 11µM, G9a inh 10µM
Cc1nn(Cc2ccc(Cl)c(Cl)c2)c(C)c1NC(=O)c1cc(-c2ccc3c(c2)OCO3)on1	G9a inh 56µM, BAZ2B inh 50µM
CCc1ccc(OCC(O)CN2CCN(c3ccccn3)CC2)cc1 (centres undefined)	none (no result: G9a inh)
CSc1nsc(N/N=C/c2ccccc2)c1C#N	none
Cc1onc(-c2ccccc2Cl)c1C(=O)NC1CCCCCC1	none
O=C(O)Cn1c2c(c3ccccc31)CSc1ccc(Cl)cc1-2	PLK1 PBD inh 13.4µM, Sfp PPTase inh 20µM, G9a inh inconclusive, BAZ2B inh inconclusive, JMJD2A Tudor inh inconclusive
COc1ccc(CC(C)N2CCN(Cc3ccccc3)CC2)c(OC)c1 (centres undefined)	JMJD2A Tudor inh inconclusive
COc1ccc(N2CCN(C(=O)NCc3ccc(C)cc3)CC2)cc1	G9a inh 39.8µM
O=C(O)c1cc([N+](=O)[O-])c(N2CCCC2)c([N+](=O)[O-])c1	G9a inh 8.9µM
O=C1ON=C(c2ccccc2)/C1=C/c1ccc(O)c(O)c1	PLK1 PBD inh inconclusive, HP1b binding inh 8.9µM, Sfp PPTase inh 50µM, G9a inh 25µM, BAZ2B inh 28µM, JMJD2A Tudor inh 14µM
O=C(COc1cccc2cccnc12)NNC(=O)Nc1ccccc1	none
COc1ccc(N2C(=O)CC(Nc3cccc(C(C)=O)c3)C2=O)cc1OC (centres undefined)	G9a inh 17.8µM
Nc1ccc(S(=O)(=O)c2ccc(Cl)cc2)cc1	none
COC(=O)c1ccc(C2/C(=C(/O)c3ccc4c(c3)CC(C)O4)C(=O)C(=O)N2Cc2ccncc2)cc1 (centres undefined)	G9a inh 45µM, BAZ2B inh inconclusive
COc1cccc(C2=CC(c3ccc(OC)c(OC)c3)NC(=S)N2)c1 (centres undefined)	BAZ2B inh inconclusive (no result: G9a inh)
Cc1cc2c(cc1C)N(C(=O)CCl)CCN2C(=O)CCl	PLK1 PBD inh inconclusive, JMJD2A Tudor inh 40µM (no result: Sfp PPTase inh, G9a inh, BAZ2B inh)
Nc1nc(SCC(=O)c2cc(F)ccc2F)n[nH]1	G9a inh 40µM
COc1cc(C(=O)NCc2ccc3[nH]c(C)cc3c2)cc(OC)c1OC	G9a inh inconclusive
O=C(O)C1Nc2ccccc2C2C=CCC12 (centres undefined)	HP1b binding inh 11µM, JMJD2A Tudor inh 3.5µM (no result: PLK1 PBD inh, Sfp PPTase inh, G9a inh, BAZ2B inh)
COc1ccccc1-n1c(SCC(=O)O)nc2c(sc(=S)n2-c2ccc(C)c(C)c2)c1=O	G9a inh inconclusive
O=C1c2ccccc2C(Nc2ccc3c(c2)OCCO3)N1c1ccccn1 (centres undefined)	BAZ2B inh inconclusive, JMJD2A Tudor inh inconclusive
COc1cc(C(=O)NC2=C(C#N)CCC2)cc(OC)c1OC	G9a inh 50.1µM
CCOc1ccc2nc(N(CCCN(C)C)C(=O)c3ccc(S(=O)(=O)N4CCCC4)cc3)sc2c1	G9a inh inconclusive, BAZ2B inh inconclusive
